Measurements: PubChem BioAssay (NCI)
This is part of a sample that, as a whole, favours compounds with a hit. Of some 83,000 tested, about 20% had one in any assay.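 Growth was measured after 48 h exposure to one concentration of compound in 96-well plates. Values under 10 count as active.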 The source made the active and inactive calls.

Tests used:
Test in all cases: NCI-60 one-dose screen, 48 h (100 = growth as untreated, 0 = no growth, -100 = all killed)
HT29 colon = details: 10 µM unless noted
SNB-75 CNS = details: 10 µM unless noted
SNB-19 CNS = details: 10 µM unless noted
U251 CNS = details: 10 µM unless noted
PC-3 prostate = details: 10 µM unless noted
UACC-62 melanoma = details: 10 µM unless noted
LOX IMVI melanoma = details: 10 µM unless noted
SK-MEL-28 melanoma = details: 10 µM
SK-MEL-2 melanoma = details: 10 µM unless noted
SN12C renal = details: 10 µM unless noted
UO-31 renal = details: 10 µM unless noted
TK-10 renal = details: 10 µM unless noted
ACHN renal = details: 10 µM unless noted
CAKI-1 renal = details: 10 µM unless noted
A498 renal = details: 10 µM unless noted
CCRF-CEM leukemia = details: 10 µM unless noted
MOLT-4 leukemia = details: 10 µM unless noted
SR leukemia = details: 10 µM unless noted
SK-MEL-5 melanoma = details: 10 µM unless noted
EKVX NSCLC = details: 10 µM unless noted

Measured: growth

c1ccc(CNc2nc(Nc3ccccc3)nc3ccccc23)cc1
inactive: HT29 colon 54.5% | SNB-19 CNS 47.3% | U251 CNS 29.6% | PC-3 prostate 19.5% | UACC-62 melanoma 27.1% | LOX IMVI melanoma 59.6% | SK-MEL-2 melanoma 21.8% | SN12C renal 71.3% | UO-31 renal 80.7% | TK-10 renal 19.3% | ACHN renal 33.7% | CAKI-1 renal 40.4% | A498 renal 37.4% | CCRF-CEM leukemia 69.5% | MOLT-4 leukemia 80.3% | SR leukemia 20%
active: SNB-75 CNS -6.23% | SK-MEL-28 melanoma -35.1%

O=C(Nc1ncc(Cc2cccc(C(F)(F)F)c2)s1)C1COc2ccccc2O1 (stereo unspecified)
inactive: HT29 colon 84.9% | SNB-75 CNS 83.3% | SNB-19 CNS 89.9% | U251 CNS 83.8% | SK-MEL-5 melanoma 89.8% | UACC-62 melanoma 65.3% | LOX IMVI melanoma 94.8% | SK-MEL-28 melanoma 87.5% | SK-MEL-2 melanoma 88% | EKVX NSCLC 75.5% | SN12C renal 88.8% | UO-31 renal 73.7% | TK-10 renal 97.1% | ACHN renal 97.4% | CAKI-1 renal 84.2% | A498 renal 106% | CCRF-CEM leukemia 86.7% | MOLT-4 leukemia 80.2% | SR leukemia 106%

COc1ccc(Cn2c(Br)c3c(c2-c2cc(OC)c(OC)c(OC)c2)CCc2sc(NC(C)=O)nc2-3)cc1
inactive: HT29 colon 33.7% | SNB-75 CNS 25.3% | SNB-19 CNS 41% | U251 CNS 39.2% | PC-3 prostate 43.7% | UACC-62 melanoma 29.7% | LOX IMVI melanoma 33.3% | SK-MEL-28 melanoma 39.2% | SK-MEL-2 melanoma 55.6% | SN12C renal 71.9% | UO-31 renal 13.9% | TK-10 renal 70.6% | ACHN renal 53.7% | CAKI-1 renal 44% | A498 renal 21.5% | CCRF-CEM leukemia 16.9% | MOLT-4 leukemia 45.1% | SR leukemia 14.3%

O=NN(C(=O)NC1CCC(C(=O)O)CC1)C1CCC(C(=O)O)CC1 (stereo unspecified)
inactive: HT29 colon 108% | SNB-75 CNS 84.1% | SNB-19 CNS 100% | U251 CNS 104% | PC-3 prostate 98.6% | UACC-62 melanoma 108% | LOX IMVI melanoma 99.3% | SK-MEL-28 melanoma 106% | SK-MEL-2 melanoma 122% | SN12C renal 103% | UO-31 renal 92.8% | TK-10 renal 110% | CAKI-1 renal 90.2% | A498 renal 103% | CCRF-CEM leukemia 91.9% | MOLT-4 leukemia 102% | SR leukemia 95%

COc1ccccc1C(=O)/C=C/c1ccccc1
inactive: HT29 colon 56.6% | SNB-75 CNS 88.5% | SNB-19 CNS 82.8% | U251 CNS 43.8% | PC-3 prostate 75.3% | UACC-62 melanoma 85.2% | SK-MEL-28 melanoma 105% | SK-MEL-2 melanoma 104% | EKVX NSCLC 97.8% | SN12C renal 83.5% | UO-31 renal 73.4% | ACHN renal 90.5% | CAKI-1 renal 90.4% | A498 renal 98.8% | CCRF-CEM leukemia 46.3% | MOLT-4 leukemia 81.1% | SR leukemia 43.1%

COC(=O)/C(CCC=C(C)C)=C1\[C@@H](OC(C)=O)C[C@@]2(C)[C@H]1CC(=O)[C@H]1[C@@]3(C)CC[C@H](NCc4ccccc4)[C@@H](C)[C@@H]3CC[C@@]12C
inactive: HT29 colon 37.8% | SNB-75 CNS 83.2% | SNB-19 CNS 95.7% | U251 CNS 74% | PC-3 prostate 70.4% | UACC-62 melanoma 86.7% | LOX IMVI melanoma 81.8% | SK-MEL-2 melanoma 106% | EKVX NSCLC 87.9% | SN12C renal 87% | UO-31 renal 69.9% | TK-10 renal 111% | ACHN renal 99.3% | CAKI-1 renal 86.8% | A498 renal 91.9% | CCRF-CEM leukemia 76.4% | MOLT-4 leukemia 61.7%
active: SR leukemia 1.93%

O=c1oc2ccc(F)cc2c(=O)n1-c1ccc(F)cc1F
inactive: HT29 colon 97.1% | SNB-19 CNS 38.1% | U251 CNS 13.6% | PC-3 prostate 16.1% | LOX IMVI melanoma 14.2% | EKVX NSCLC 93.5% | SN12C renal 24.9% | UO-31 renal 26% | TK-10 renal 10.4% | ACHN renal 36.3% | CAKI-1 renal 16.4% | CCRF-CEM leukemia 35.9% | MOLT-4 leukemia 22.3%
active: SNB-75 CNS 2.33% | UACC-62 melanoma 3.17% | SK-MEL-2 melanoma -11.8% | A498 renal -30.5%

CCOC(=O)c1cc2c(n1Cc1cc(OC)c(OC)c(OC)c1)-c1oncc1CCC2
active: HT29 colon 4.59% | A498 renal -22.9% | CCRF-CEM leukemia 5.78% | MOLT-4 leukemia 7.85% | SR leukemia 2.12%
inactive: SNB-75 CNS 20.2% | SNB-19 CNS 72.1% | U251 CNS 25.3% | PC-3 prostate 37% | UACC-62 melanoma 25.5% | LOX IMVI melanoma 27% | SK-MEL-28 melanoma 41.1% | SK-MEL-2 melanoma 54% | SN12C renal 32.1% | UO-31 renal 38.3% | TK-10 renal 85.2% | ACHN renal 33.8% | CAKI-1 renal 43.7%

COc1cccc(C2=NN3C(C2)c2ccccc2OC3c2ccc(/C=C3\SC(=O)NC3=O)cc2)c1 (stereo unspecified)
inactive: HT29 colon 111% | SNB-75 CNS 95% | SNB-19 CNS 105% | U251 CNS 102% | SK-MEL-5 melanoma 91.8% | UACC-62 melanoma 104% | LOX IMVI melanoma 70.5% | SK-MEL-28 melanoma 104% | SK-MEL-2 melanoma 97.8% | EKVX NSCLC 85.4% | SN12C renal 101% | UO-31 renal 73.2% | TK-10 renal 102% | ACHN renal 98.7% | CAKI-1 renal 96.4% | A498 renal 88.6% | CCRF-CEM leukemia 97.1% | MOLT-4 leukemia 96.9% | SR leukemia 120%

COc1ccc(C2C3=C(COC3=O)N(CCO)c3cc4c(cc32)OCCO4)cc1 (stereo unspecified)
inactive: HT29 colon 50.7% | SNB-75 CNS 60.4% | SNB-19 CNS 81.2% | U251 CNS 87% | PC-3 prostate 72.9% | UACC-62 melanoma 72.4% | LOX IMVI melanoma 77.4% | SK-MEL-2 melanoma 95% | EKVX NSCLC 121% | SN12C renal 95.4% | UO-31 renal 101% | TK-10 renal 91.6% | ACHN renal 96.5% | CAKI-1 renal 80.8% | A498 renal 93.7% | CCRF-CEM leukemia 89.3% | MOLT-4 leukemia 81.9% | SR leukemia 31.6%

O=C(Nc1ccc(Br)cc1F)c1cc(F)ccc1O
inactive: HT29 colon 18% | SNB-19 CNS 19.3%
active: SNB-75 CNS -16.8% | U251 CNS 3.38% | PC-3 prostate 2.45% | UACC-62 melanoma -16.4% | LOX IMVI melanoma 9.8% | SK-MEL-2 melanoma -29.2% | EKVX NSCLC 7.73% | SN12C renal 3.29% | UO-31 renal 6.93% | TK-10 renal 3.6% | CAKI-1 renal -16.7% | A498 renal -68.8% | CCRF-CEM leukemia 7.49% | MOLT-4 leukemia 0.344%

Cc1ccc(Cc2cnc(NC(=O)CN3C(=O)/C(=C\c4ccccc4)SC3=S)s2)cc1
inactive: HT29 colon 114% | SNB-75 CNS 94.4% | SNB-19 CNS 99.7% | U251 CNS 94.8% | UACC-62 melanoma 98.4% | LOX IMVI melanoma 98.6% | SK-MEL-28 melanoma 106% | SK-MEL-2 melanoma 106% | EKVX NSCLC 98.1% | SN12C renal 96.6% | UO-31 renal 89.4% | TK-10 renal 106% | CAKI-1 renal 95.5% | A498 renal 109% | CCRF-CEM leukemia 107% | MOLT-4 leukemia 104% | SR leukemia 114%

CCN(CCO)CCNc1ccc(C)c2sc3cc(Cl)ccc3c(=O)c12
active: HT29 colon -77.3% | SK-MEL-5 melanoma -94.3% | UACC-62 melanoma -53.1% | SK-MEL-28 melanoma -61.7% | ACHN renal 7.81% | A498 renal 1.76% | MOLT-4 leukemia 7.65% | SR leukemia -19.4%
inactive: SNB-75 CNS 62.5% | SNB-19 CNS 44.5% | PC-3 prostate 21.8% | SK-MEL-2 melanoma 94.4% | EKVX NSCLC 84.4% | SN12C renal 37.8% | UO-31 renal 37.5% | CAKI-1 renal 68% | CCRF-CEM leukemia 14.4%

COC(=O)/C(CCC=C(C)C)=C1\[C@@H](OC(C)=O)C[C@@]2(C)[C@H]1C[C@@H](O)[C@H]1[C@@]3(C)CC[C@H](NCCO)[C@@H](C)[C@@H]3CC[C@@]12C
inactive: HT29 colon 104% | SNB-75 CNS 100% | SNB-19 CNS 98.4% | PC-3 prostate 102% | SK-MEL-5 melanoma 102% | UACC-62 melanoma 98% | LOX IMVI melanoma 94.2% | SK-MEL-28 melanoma 106% | SK-MEL-2 melanoma 109% | EKVX NSCLC 99.6% | SN12C renal 105% | UO-31 renal 78.9% | TK-10 renal 115% | ACHN renal 97.3% | CAKI-1 renal 91% | A498 renal 101% | CCRF-CEM leukemia 101% | MOLT-4 leukemia 96.7% | SR leukemia 98.3%

COc1cc(C2C(C#N)=C(N)OC3=C2C(=O)c2ccccc2C3=O)cc(OC)c1O (stereo unspecified)
inactive: HT29 colon 65.1% | SNB-19 CNS 37.3% | PC-3 prostate 18.9% | UACC-62 melanoma 36.9% | LOX IMVI melanoma 25.5% | SK-MEL-28 melanoma 66.4% | SK-MEL-2 melanoma 21.1% | EKVX NSCLC 78.9% | SN12C renal 47.5% | UO-31 renal 36% | TK-10 renal 70.1% | ACHN renal 41.2% | CAKI-1 renal 38.8% | CCRF-CEM leukemia 106% | MOLT-4 leukemia 105% | SR leukemia 38.1%
active: SNB-75 CNS 4.8% | A498 renal -8.45%

O=C(NCCCN1CCC(N2CCCCC2)CC1)C1=Cc2cc(Br)ccc2OC1
inactive: HT29 colon 17.9% | SNB-75 CNS 44.7% | SNB-19 CNS 58.8% | PC-3 prostate 17.5% | UACC-62 melanoma 53.6% | LOX IMVI melanoma 31.3% | SK-MEL-28 melanoma 80.9% | SK-MEL-2 melanoma 35.5% | SN12C renal 57.7% | UO-31 renal 21.8% | TK-10 renal 60% | ACHN renal 37.7% | CAKI-1 renal 54.5% | A498 renal 52.7% | CCRF-CEM leukemia 27.4% | MOLT-4 leukemia 11.9% | SR leukemia 11.4%

O=C(/C=C/c1cccc(Cl)c1)OCc1ccc2cc1OCC#C/C=C\C#CCO2
inactive: HT29 colon 89.3% | SNB-75 CNS 80.9% | SNB-19 CNS 93.9% | PC-3 prostate 96.2% | SK-MEL-5 melanoma 106% | UACC-62 melanoma 89.2% | LOX IMVI melanoma 88.4% | SK-MEL-2 melanoma 113% | EKVX NSCLC 115% | SN12C renal 95.7% | UO-31 renal 80.2% | TK-10 renal 122% | ACHN renal 99.4% | CAKI-1 renal 101% | A498 renal 76.7% | CCRF-CEM leukemia 84% | MOLT-4 leukemia 73.2% | SR leukemia 63%
